“And” between values parts separate entries of the source, which are not always exact repeats. Equal values may be shown once. This is part of a sample that, as a whole, favours compounds with a hit. Of some 83,000 tested, about 20% had one in any assay.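 In brief: 96-well plates, 48 h treatment, single concentration, percent growth endpoint.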 The source made the active and inactive calls. How the source made its calls: active means growth percent below 10; inactive means the rest.

The test system of this test is HCC-2998 colon. In words: NCI-60 one-dose screen, 48 h (100 = growth as untreated, 0 = no growth, -100 = all killed). Conditions: 10 µM unless noted.
Turning to `CCCCn1c(=O)c(C(=O)NCc2ccccc2Cl)c(O)c2ccccc21`, the growth is 93.4% (inactive).

Take `O=C(NCCCN1CC1)Nc1cccc2ccccc12`: the growth is 97.9% (inactive) and 93.4% (inactive).

As for `Oc1cc(N2CC2)c(O)cc1N1CC1`, the growth is -55.2% (active).

For `CC12CCC3C4CCC(=O)C=C4CCC3C1CC1CC(=O)OC12` (configuration not stated), the growth was 110% (inactive).

Consider `CCOP(=O)(OCC)C(=O)N(CC)CC`, for which the growth was 110% (inactive).

As for `C#Cc1cccc(Nc2nc(Cl)nc3cc(NC(=O)CF)ccc23)c1`, the growth was 78.2% (inactive).

Take `CC[C@H](C)[C@H](NC(=O)[C@H]1CCCCN1C)C(=O)N(C)[C@H](C(=O)NC12CC(C(=O)N[C@@H](Cc3ccccc3)C[C@H](C)C(=O)OC)(C1)C2)C(C)C`: the growth was 109% (inactive).

Consider `CN1CCC2(CC1)C(C#N)C(=O)NC(=O)C2C#N` (configuration not stated), for which the growth was 112% (inactive).

In the case of `CC12CCC3C(CCC4CC(O)CCC43C)C1CCC2=O` (configuration not stated), the growth is 99.2% (inactive).

Consider `C=CC[PH+](c1ccccc1)c1ccccc1.C=CC[PH+](c1ccccc1)c1ccccc1.[Pt+2].[S-]c1nc2ccccc2[nH]1.[S-]c1nc2ccccc2[nH]1`, for which the growth was -33.2% (active).

Take `Cc1cc[c-]cc1.Fc1c[c-]c(-c2ccccn2)c(F)c1.[Pt+2].c1ccc([PH+](c2ccccc2)c2ccccn2)cc1`: the growth is 83.2% (inactive).

As for `C=C[Se]CC(=O)/C=C/c1ccccc1`, the growth is 85.4% (inactive).

As for `CCCCCCCCCCCCCCCCCC1OCC(COC(=O)O[C@@H](C(=O)O[C@H]2C[C@@]3(O)[C@@H](OC(=O)c4ccccc4)[C@@H]4[C@]5(OC(C)=O)CO[C@@H]5C[C@H](O)[C@@]4(C)C(=O)[C@H](OC(C)=O)C(=C2C)C3(C)C)[C@@H](NC(=O)c2ccccc2)c2ccccc2)O1` (some centres not stated), the growth was 32% (inactive).

With `CC1(C)C=Cc2c(ccc3c2[N+]([O-])=C2C3=C[C@@]34NC(=O)[C@]5(CCCN5C3=O)C[C@@H]4C2(C)C)O1`, the growth is 78.1% (inactive).

`O=C(O)C1C(C(=O)O)C2(Cl)C(Cl)=C(Cl)C1(Cl)C2(Cl)Cl` (configuration not stated): the growth was 102% (inactive).

In the case of `CNC(=O)O/N=C(\SC)C(=O)N(C)C`, the growth is 77.4% (inactive).

`C[C@]12CCc3sc(Nc4ccc(F)cc4F)nc3C1=CC[C@@H]1[C@@H]2CC[C@]2(C)C(=O)CC[C@@H]12`: the growth was 71.6% (inactive).

In the case of `N#CC(C#N)=C(C#N)C#N`, the growth was 110% (inactive).

For the compound `N#CCC(=O)c1ccccc1`, the growth was 71.2% (inactive).

For the compound `O=C(O)c1ccc(=O)[nH]c1`, the growth is -49% (active) and 101% (inactive).

On to `CC[C@H](C)[C@H](NC(=O)CN(C)C)C(=O)N(C)[C@H](C[C@@H](OC(C)=O)c1nc(C(=O)NC23C4C5C2C2C3C4C52C(=O)OC)cs1)C(C)C` (some centres not stated), for which the growth is 18.5% (inactive).

For `CNC(=O)Oc1ccc(Cl)cc1SSc1cc(Cl)ccc1OC(=O)NC`, the growth was 99.8% (inactive).

`CC(=O)OC1CC2(O)C(CCC3(C)C(c4ccc(=O)oc4)CCC32O)C2(C)CCC(OC3OC(CO)C(O)C(O)C3O)C=C12` (configuration not stated): the growth was -63.3% (active).

For `Oc1ccc(O)c(Cl)c1`, the growth is 110% (inactive) and 88.1% (inactive).

For `CC(=O)Nc1nc2c(s1)C1=CC[C@H]3[C@@H]4CC[C@H](OC(C)=O)[C@@]4(C)CC[C@@H]3[C@@]1(C)CC2`, the growth was 93.7% (inactive).

For the compound `O=C(O)C(F)F`, the growth was 123% (inactive).

Regarding `CC[C@H](C)[C@H](NC(=O)C12CC(NC)(C1)C2)C(=O)N(C)[C@H](C[C@@H](OC(C)=O)c1nc(C(=O)N[C@@H](Cc2ccccc2)C[C@H](C)C(=O)OC)cs1)C(C)C`, the growth is 8.1% (active).

Consider `NC(=O)Oc1cc(OC(N)=O)cc(N(CCCl)CCCl)c1`, for which the growth is 103% (inactive).

For `CC[PH+](CC)CC.O=COC1OC([S-])C(OC=O)C(OC=O)C1OC=O.[Au+]` (configuration not stated), the growth is -90% (active).

In the case of `CCOC(=O)c1ccccc1C(=O)OCC`, the growth was 110% (inactive).

With `C[C@@H]1C/C=C\C(=O)O[C@H](/C=C/C#C/C=C/C(C)(C)[C@@H](O)c2cccc(O)c2Br)[C@@H](C)/C=C/[C@H](C)C[C@H](OC(N)=O)C1`, the growth was 28.2% (inactive).

`Cc1c(C)c(N)c(C)c(C)c1N`: the growth was 106% (inactive).

In the case of `Nc1ccc(P(=O)(O)O)cc1`, the growth is 100% (inactive) and 96% (inactive).

In the case of `OCCN=Cc1c[nH]c2ccccc12`, the growth is 107% (inactive).

Regarding `S=P(SP(=S)(c1ccccc1)c1ccccc1)(c1ccccc1)c1ccccc1`, the growth was 104% (inactive).

Take `CN1CCc2cc3c(cc2C1O)OCO3` (configuration not stated): the growth was 102% (inactive) and 108% (inactive).

As for `Cc1cc(NC(=O)NCCCOc2ccc(N3C(N)=NC(N)=NC3(C)C)cc2Cl)ccc1S(=O)(=O)F`, the growth was 7.8% (active).

These data come from PubChem BioAssay (NCI).
